About 8,800 targets were measured; listed, in parts, are those with a hit and a random draw of the rest. About 0.5% of all pairs of compound and target were hits.
How the values were obtained:
Test in all cases: log2 fold change, soluble protein after heating vs DMSO (PISA); higher = thermal stabilisation; K562 lysate, 10 uM; active = over 0.2 and 3.5 SD of the protein, either way, in both replicates (recomputed)
[1] = compound: CCCS(=O)(=O)Nc1ccc(F)c(C(=O)c2c[nH]c3ncc(-c4ccc(Cl)cc4)cc23)c1F [vemurafenib]
In short: (§1)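 Quantification was by TMTpro 16plex LC-MS/MS with equalised channel sums, applied to the supernatant after 21,000xg for 90 min. Samples were crude K562 extract at 1 mg/mL protein in PBS pH 7.4 with 1 mM MgCl2, treated with 10 μM compound for 30 min, heated for 3 min across 48°C-58°C, pooled and brought to 0.5% NP-40 at 4°C. Values are log-two fold changes in thermal stability relative to solvent controls, from duplicates.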

[2] = compound: CCCS(=O)(=O)Nc1ccc(F)c(C(=O)c2c[nH]c3ncc(Cl)cc23)c1F
In short: as §1

[3] = compound: CCN(CCCOc1ccc2c(Nc3cc(CC(=O)Nc4cccc(F)c4)[nH]n3)ncnc2c1)CCOP(=O)(O)O [barasertib]
In short: as §1

[4] = compound: CC[C@@H]1C(=O)N(C)c2cnc(Nc3ccc(C(=O)NC4CCN(C)CC4)cc3OC)nc2N1C1CCCC1
In short: as §1

[5] = compound: CC[C@@H]1C(=O)N(C)c2cnc(Nc3ccc(C(=O)N[C@H]4CC[C@H](N5CCN(CC6CC6)CC5)CC4)cc3OC)nc2N1C(C)C [volasertib]
In short: as §1

[6] = compound: CCn1c(C(=O)N(C2CC2)C2CC2)cc2c3c(ncn3C)c(Nc3cc(C)n(C)n3)nc21
In short: as §1

[7] = compound: CCn1cc(-c2ccnc3[nH]c(-c4cccc(CN(C)C)c4)cc23)c(-c2ccc(NC(=O)N(C)C)cc2)n1
In short: as §1

[8] = compound: CN1CCC(CNc2ccc3ncc(-c4cccc(OC(F)(F)F)c4)n3n2)CC1
In short: as §1

[9] = compound: CN1CCN(CCOc2cc(OC3CCOCC3)c3c(Nc4c(Cl)ccc5c4OCO5)ncnc3c2)CC1 [saracatinib]
In short: as §1

[10] = compound: CN1CCN(c2nc(C3=C(c4c[nH]c5ccccc45)C(=O)NC3=O)c3ccccc3n2)CC1 [sotrastaurin]
In short: as §1

Measured: log2 fold change

MYCBP (UniProt Q99417)
active: [7] -0.589
inactive: [1] -0.001 | [2] 0 | [3] 0.16 | [4] -0.003 | [5] 0.044 | [6] -0.007 | [8] 0.189 | [9] 0.021 | [10] 0.035

NUCB2 (UniProt P80303)
UniProt P80303, sequence (P80303 whole entry, looked up): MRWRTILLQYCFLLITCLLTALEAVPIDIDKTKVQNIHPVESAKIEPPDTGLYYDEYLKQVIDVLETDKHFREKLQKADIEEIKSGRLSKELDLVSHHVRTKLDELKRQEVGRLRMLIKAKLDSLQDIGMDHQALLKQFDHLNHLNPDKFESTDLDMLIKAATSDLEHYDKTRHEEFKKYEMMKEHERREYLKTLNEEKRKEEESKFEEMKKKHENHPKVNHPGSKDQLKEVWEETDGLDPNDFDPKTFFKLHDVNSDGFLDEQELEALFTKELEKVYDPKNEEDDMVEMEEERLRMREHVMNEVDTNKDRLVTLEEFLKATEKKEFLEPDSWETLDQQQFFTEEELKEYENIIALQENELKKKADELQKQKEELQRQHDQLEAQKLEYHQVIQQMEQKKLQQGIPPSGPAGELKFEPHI
active: [7] 0.338
inactive: [1] 0.01 | [2] -0.009 | [3] -0.004 | [4] 0.052 | [5] 0.022 | [6] -0.008 | [8] -0.084 | [9] 0.015 | [10] -0.026

NEBL isoform 2 (UniProt O76041)
inactive: [1] 0.014 | [2] 0.009 | [3] -0.078 | [4] 0.02 | [5] 0.051 | [6] -0.041 | [7] -0.108 | [8] 0.084 | [9] 0.023 | [10] -0.039

NEDD8 (UniProt Q15843)
inactive: [1] 0.063 | [2] 0.019 | [3] 0.113 | [4] -0.003 | [5] 0.045 | [6] 0.041 | [7] 0.025 | [8] -0.107 | [9] 0.02 | [10] 0

MYH11 isoform 2 (UniProt P35749)
inactive: [1] 0.027 | [2] 0.016 | [3] 0.016 | [4] -0.011 | [5] -0.025 | [6] 0.091 | [8] -0.033 | [9] 0.029 | [10] 0.002
active: [7] 0.25

PAK4 (UniProt O96013)
UniProt O96013, sequence (O96013 whole entry, looked up): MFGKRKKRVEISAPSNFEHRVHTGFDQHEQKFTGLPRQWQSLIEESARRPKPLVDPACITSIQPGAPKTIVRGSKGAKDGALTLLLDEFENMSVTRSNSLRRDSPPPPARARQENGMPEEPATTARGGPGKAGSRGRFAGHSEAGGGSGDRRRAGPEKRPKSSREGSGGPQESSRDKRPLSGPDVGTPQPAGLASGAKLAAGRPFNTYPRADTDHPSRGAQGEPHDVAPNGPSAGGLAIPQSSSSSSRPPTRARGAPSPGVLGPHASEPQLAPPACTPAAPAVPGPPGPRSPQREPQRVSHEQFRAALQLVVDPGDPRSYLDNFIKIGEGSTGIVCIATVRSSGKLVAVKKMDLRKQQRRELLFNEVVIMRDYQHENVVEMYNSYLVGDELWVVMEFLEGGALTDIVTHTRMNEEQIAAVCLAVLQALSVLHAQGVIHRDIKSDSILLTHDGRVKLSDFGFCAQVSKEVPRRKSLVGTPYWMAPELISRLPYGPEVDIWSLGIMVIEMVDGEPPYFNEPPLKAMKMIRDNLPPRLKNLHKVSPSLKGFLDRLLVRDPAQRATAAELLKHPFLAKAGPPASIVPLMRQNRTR
inactive: [1] -0.016 | [2] -0.06 | [3] -0.005 | [4] -0.131 | [5] -0.134 | [6] 0.259 | [7] 0.02 | [8] 0.3 | [9] -0.018 | [10] 0.063

NUP93 (UniProt Q8N1F7)
inactive: [1] -0.001 | [2] 0.014 | [3] 0.036 | [4] -0.069 | [5] -0.094 | [6] 0.044 | [7] -0.048 | [8] -0.079 | [9] 0.013 | [10] 0.028

NUP188 (UniProt Q5SRE5)
inactive: [1] -0.006 | [2] -0.006 | [3] 0.074 | [4] -0.067 | [5] -0.077 | [6] 0.05 | [7] -0.031 | [8] -0.045 | [9] 0.029 | [10] 0.021

NUDT4 isoform 2 (UniProt Q9NZJ9)
inactive: [1] 0.009 | [2] 0.021 | [3] -0.05 | [4] 0.013 | [5] 0.005 | [6] -0.018 | [7] -0.068 | [8] 0.058 | [9] 0.076 | [10] 0

NMRAL1 (UniProt Q9HBL8)
UniProt Q9HBL8, sequence (Q9HBL8 whole entry, looked up): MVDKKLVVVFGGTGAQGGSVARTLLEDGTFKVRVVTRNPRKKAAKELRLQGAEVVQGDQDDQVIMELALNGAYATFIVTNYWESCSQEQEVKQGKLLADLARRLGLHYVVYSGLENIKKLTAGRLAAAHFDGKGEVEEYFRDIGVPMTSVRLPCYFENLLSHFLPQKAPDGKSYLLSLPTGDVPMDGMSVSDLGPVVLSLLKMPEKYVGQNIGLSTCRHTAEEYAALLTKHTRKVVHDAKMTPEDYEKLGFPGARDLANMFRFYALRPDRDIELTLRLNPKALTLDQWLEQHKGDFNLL
inactive: [1] -0.03 | [2] -0.023 | [3] 0.178 | [4] 0.045 | [5] -0.046 | [6] 0.045 | [7] -0.092 | [8] 0.053 | [9] 0.011 | [10] -0.034

OGT (UniProt O15294)
inactive: [1] 0.012 | [2] 0.015 | [3] 0.031 | [4] -0.003 | [5] -0.058 | [6] 0.036 | [7] -0.002 | [8] -0.021 | [9] 0.011 | [10] 0.018

NMT1 (UniProt P30419)
inactive: [1] 0.024 | [2] 0.016 | [3] -0.025 | [4] 0.014 | [5] -0.002 | [6] 0.01 | [7] -0.04 | [8] 0.001 | [9] 0.003 | [10] 0.025

NCAPH2 (UniProt Q6IBW4)
inactive: [1] -0.044 | [2] 0.027 | [3] 0.058 | [4] 0.027 | [5] -0.002 | [6] -0.014 | [7] -0.032 | [8] 0.02 | [9] 0.001 | [10] 0.03

NUSAP1 (UniProt Q9BXS6)
inactive: [1] 0.001 | [2] 0.009 | [3] -0.002 | [4] 0.073 | [5] 0.004 | [6] -0.009 | [8] 0.189 | [9] 0.019 | [10] -0.001
active: [7] -0.399

NLRP2 (UniProt Q9NX02)
inactive: [1] -0.011 | [2] -0.003 | [3] -0.04 | [4] -0.048 | [5] -0.067 | [6] 0.041 | [7] 0.031 | [8] -0.05 | [9] -0.012 | [10] -0.017

NELFCD (UniProt Q8IXH7)
inactive: [1] 0.014 | [2] 0.037 | [3] 0.047 | [4] 0.006 | [5] -0.032 | [6] 0.02 | [7] 0.089 | [8] -0.049 | [9] -0.005 | [10] 0.012

NFATC2IP (UniProt Q8NCF5)
UniProt Q8NCF5, sequence (Q8NCF5 whole entry, looked up): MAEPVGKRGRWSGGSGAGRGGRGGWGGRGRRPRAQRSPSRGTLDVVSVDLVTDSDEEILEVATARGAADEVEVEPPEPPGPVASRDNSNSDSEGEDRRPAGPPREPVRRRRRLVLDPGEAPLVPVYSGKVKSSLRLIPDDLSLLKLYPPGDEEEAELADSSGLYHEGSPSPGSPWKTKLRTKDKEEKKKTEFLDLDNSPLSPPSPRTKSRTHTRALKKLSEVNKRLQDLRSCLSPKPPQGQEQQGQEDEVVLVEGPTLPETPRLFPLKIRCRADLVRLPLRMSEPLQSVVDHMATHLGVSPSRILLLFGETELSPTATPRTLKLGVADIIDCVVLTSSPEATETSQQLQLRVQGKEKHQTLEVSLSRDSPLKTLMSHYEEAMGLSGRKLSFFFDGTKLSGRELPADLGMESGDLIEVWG
inactive: [1] -0.024 | [2] 0.069 | [3] 0.041 | [4] 0.033 | [5] 0.006 | [6] 0 | [7] 0.076 | [8] -0.031 | [9] 0.003 | [10] -0.004

ORC5 (UniProt O43913)
UniProt O43913, sequence (O43913 whole entry, looked up): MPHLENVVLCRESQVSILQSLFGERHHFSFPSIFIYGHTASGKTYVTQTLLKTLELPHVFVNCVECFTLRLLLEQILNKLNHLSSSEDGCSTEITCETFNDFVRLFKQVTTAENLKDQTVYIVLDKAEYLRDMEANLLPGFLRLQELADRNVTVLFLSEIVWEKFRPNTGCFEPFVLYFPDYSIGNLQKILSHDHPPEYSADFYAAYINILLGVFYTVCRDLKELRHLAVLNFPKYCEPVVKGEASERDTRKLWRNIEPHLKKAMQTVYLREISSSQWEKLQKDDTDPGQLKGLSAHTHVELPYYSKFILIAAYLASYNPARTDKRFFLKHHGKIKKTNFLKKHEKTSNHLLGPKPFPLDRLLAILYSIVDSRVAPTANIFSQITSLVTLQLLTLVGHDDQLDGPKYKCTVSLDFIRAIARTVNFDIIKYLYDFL
inactive: [1] -0.059 | [2] -0.001 | [3] -0.052 | [4] -0.156 | [5] -0.023 | [6] 0.013 | [7] -0.038 | [8] 0.01 | [9] -0.001 | [10] 0.024

NTMT1 (UniProt Q9BV86)
inactive: [1] 0.023 | [2] 0.026 | [3] 0.026 | [4] -0.029 | [5] -0.024 | [6] 0.015 | [7] 0.055 | [8] -0.101 | [9] 0.008 | [10] 0.056

MYCBP2 (UniProt O75592)
inactive: [1] -0.026 | [2] 0.036 | [3] 0.037 | [4] 0.017 | [5] -0.019 | [6] -0.01 | [7] -0.117 | [8] 0.083 | [9] 0.033 | [10] -0.029

NOCT (UniProt Q9UK39)
UniProt Q9UK39, sequence (Q9UK39 whole entry, looked up): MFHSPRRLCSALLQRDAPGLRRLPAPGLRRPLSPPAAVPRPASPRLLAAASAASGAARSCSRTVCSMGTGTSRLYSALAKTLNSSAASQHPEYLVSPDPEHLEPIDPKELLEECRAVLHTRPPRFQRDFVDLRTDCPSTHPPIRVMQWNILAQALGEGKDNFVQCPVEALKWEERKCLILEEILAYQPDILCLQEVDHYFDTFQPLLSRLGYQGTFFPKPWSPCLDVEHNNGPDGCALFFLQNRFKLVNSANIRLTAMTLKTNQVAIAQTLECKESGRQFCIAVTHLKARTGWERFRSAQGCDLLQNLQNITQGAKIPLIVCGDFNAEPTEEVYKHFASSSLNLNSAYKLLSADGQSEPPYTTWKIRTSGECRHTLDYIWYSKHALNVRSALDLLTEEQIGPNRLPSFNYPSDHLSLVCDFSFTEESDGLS
inactive: [2] -0.04 | [4] 0 | [5] 0.02 | [6] 0.004 | [9] -0.103 | [10] -0.073

ORC3 (UniProt Q9UBD5)
inactive: [2] -0.16 | [5] 0.003 | [7] 0.185 | [8] -0.06

NFATC4 isoform 2 (UniProt Q14934)
UniProt Q14934, sequence (Q14934 whole entry, looked up): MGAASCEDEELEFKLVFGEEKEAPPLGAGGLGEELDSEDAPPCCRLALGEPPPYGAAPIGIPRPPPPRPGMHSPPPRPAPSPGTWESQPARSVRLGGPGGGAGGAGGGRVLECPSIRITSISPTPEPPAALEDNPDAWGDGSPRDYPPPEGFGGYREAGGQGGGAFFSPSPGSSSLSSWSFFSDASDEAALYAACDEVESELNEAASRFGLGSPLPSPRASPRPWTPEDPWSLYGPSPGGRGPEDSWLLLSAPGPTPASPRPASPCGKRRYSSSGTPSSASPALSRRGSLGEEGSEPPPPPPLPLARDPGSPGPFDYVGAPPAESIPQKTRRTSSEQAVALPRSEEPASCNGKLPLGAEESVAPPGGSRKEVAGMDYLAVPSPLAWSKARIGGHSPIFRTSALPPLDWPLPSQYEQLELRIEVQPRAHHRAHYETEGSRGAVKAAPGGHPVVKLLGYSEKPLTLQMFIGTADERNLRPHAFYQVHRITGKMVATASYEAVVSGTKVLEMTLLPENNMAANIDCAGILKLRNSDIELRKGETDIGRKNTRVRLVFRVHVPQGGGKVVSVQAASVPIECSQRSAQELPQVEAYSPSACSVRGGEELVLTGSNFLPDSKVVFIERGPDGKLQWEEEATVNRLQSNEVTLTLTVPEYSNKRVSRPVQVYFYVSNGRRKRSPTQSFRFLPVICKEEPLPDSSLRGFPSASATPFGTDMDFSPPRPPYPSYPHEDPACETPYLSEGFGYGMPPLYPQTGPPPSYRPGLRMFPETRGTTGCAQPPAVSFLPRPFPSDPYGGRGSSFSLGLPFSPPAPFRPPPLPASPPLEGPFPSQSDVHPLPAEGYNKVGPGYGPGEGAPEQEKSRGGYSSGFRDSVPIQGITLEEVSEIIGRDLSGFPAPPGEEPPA
inactive: [1] 0.081 | [2] -0.013 | [3] 0.059 | [4] -0.05 | [5] -0.004 | [7] 0.053 | [8] 0.068 | [9] 0.044 | [10] 0.026

PAPOLG (UniProt Q9BWT3)
UniProt Q9BWT3, sequence (Q9BWT3 whole entry, looked up): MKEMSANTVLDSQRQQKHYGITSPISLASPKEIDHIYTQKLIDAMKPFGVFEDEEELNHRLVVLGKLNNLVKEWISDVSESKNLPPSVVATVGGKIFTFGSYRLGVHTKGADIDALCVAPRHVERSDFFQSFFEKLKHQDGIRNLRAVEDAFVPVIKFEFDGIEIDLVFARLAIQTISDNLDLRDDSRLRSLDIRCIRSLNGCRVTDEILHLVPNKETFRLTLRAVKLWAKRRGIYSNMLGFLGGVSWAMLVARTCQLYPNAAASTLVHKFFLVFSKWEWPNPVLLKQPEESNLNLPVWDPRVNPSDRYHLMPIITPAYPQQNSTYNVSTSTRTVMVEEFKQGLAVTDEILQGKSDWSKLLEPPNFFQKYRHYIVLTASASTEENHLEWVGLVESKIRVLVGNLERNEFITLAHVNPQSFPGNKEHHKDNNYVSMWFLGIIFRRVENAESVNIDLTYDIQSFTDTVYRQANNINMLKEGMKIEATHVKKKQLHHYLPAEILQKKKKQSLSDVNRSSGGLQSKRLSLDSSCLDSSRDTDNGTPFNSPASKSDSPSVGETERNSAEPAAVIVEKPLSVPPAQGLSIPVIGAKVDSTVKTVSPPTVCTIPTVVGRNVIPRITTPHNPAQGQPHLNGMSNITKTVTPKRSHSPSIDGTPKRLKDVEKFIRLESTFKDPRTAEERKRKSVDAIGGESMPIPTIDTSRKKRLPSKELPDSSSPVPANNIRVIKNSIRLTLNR
inactive: [1] -0.176 | [4] -0.04 | [6] -0.02 | [7] -0.013 | [8] -0.049 | [9] -0.235 | [10] 0.031

PAGE2B (UniProt Q5JRK9)
inactive: [1] 0.008 | [2] -0.056 | [4] -0.027 | [5] -0.013 | [6] -0.008 | [7] -0.034 | [8] -0.239 | [9] 0.176 | [10] 0.05

MYO9A isoform 4 (UniProt B2RTY4)
inactive: [2] 0.023 | [3] 0.053 | [5] -0.028 | [6] -0.019 | [7] -0.021 | [8] 0.002 | [9] -0.068 | [10] 0.093
active: [1] 0.248

OSBPL1A (UniProt Q9BXW6)
inactive: [2] 0.028 | [3] 0.007 | [5] 0.019 | [7] -0.095 | [8] 0.05 | [9] 0.013 | [10] 0.038

NUB1 (UniProt H7C5N1)
inactive: [6] 0.312

NUMB isoform 2 (UniProt P49757)
inactive: [6] -0.146 | [9] -0.04

NSUN7 (UniProt Q8NE18)
UniProt Q8NE18, sequence (Q8NE18 whole entry, looked up): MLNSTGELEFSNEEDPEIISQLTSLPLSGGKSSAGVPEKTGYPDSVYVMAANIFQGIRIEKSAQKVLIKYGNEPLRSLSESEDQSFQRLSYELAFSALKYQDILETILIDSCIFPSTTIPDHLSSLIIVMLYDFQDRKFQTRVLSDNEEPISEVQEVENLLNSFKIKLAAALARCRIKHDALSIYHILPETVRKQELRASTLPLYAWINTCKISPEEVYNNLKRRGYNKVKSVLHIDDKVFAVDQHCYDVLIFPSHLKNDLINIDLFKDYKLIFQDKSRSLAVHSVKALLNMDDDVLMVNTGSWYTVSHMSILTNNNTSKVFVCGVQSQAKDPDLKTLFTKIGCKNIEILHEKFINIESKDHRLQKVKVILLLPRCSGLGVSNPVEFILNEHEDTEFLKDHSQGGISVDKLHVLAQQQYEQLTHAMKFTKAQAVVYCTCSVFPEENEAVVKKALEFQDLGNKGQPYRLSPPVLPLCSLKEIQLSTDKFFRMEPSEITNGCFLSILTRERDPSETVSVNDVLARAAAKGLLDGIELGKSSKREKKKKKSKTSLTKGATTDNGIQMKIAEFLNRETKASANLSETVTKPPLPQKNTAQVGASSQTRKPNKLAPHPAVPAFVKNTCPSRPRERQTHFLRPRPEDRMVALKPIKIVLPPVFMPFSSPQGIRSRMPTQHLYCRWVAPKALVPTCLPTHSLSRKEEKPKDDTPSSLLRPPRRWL
inactive: [1] -0.098 | [2] -0.046 | [3] -0.084 | [4] -0.016 | [5] 0.077 | [6] -0.049 | [7] -0.039 | [8] -0.032 | [10] 0.017

P2RY1 (UniProt P47900)
inactive: [2] -0.08 | [3] 0.034 | [4] 0.006 | [5] -0.111 | [6] 0.022 | [7] 0.057 | [8] 0.093 | [9] 0.015

NUB1 isoform 2 (UniProt Q9Y5A7)
inactive: [10] -0.003

MYBL2 (UniProt P10244)
inactive: [1] -0.07 | [4] 0.013 | [6] 0.069 | [7] 0.217 | [8] -0.296 | [9] 0.057 | [10] 0.043

— the supplement of paper PMC10849652
